Test results as given in PubChem BioAssay (NCATS).
Results filed as inconclusive are left out. A number with no mark means an inactive call. Calls of active or inactive are those of the source. Calls come from the whole dose curve; as a rule, active = well fitted inhibition curve with a large enough effect; inconclusive = small, poorly fitted or top-dose-only effect; inactive = no such curve, though single readings can be large or run the other way.
Potency is the fitted concentration of half-maximal effect.

Assay: qHTS Screen of the MIPE 4.0 Collection Against Ewings Sarcoma (TC32) (AID 1259256); note: nearly all actives have a fitted effect of over 45% in size;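 for viability (percent of control): 100% = DMSO-treated cells and 0% = medium-only wells without cells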
Conditions: TC32 Ewing sarcoma viability, CellTiter-Glo, 48 h; series mostly up to 45.8 µM; viability (percent of control): at the top concentration
Source text: There is a large unmet medical need for treatments for Ewing sarcoma, a pediatric sarcoma. We sought to identify compounds that inhibited Ewing sarcoma cells in vitro with the goal to then test promising drugs in two drug combinations in vitro to look for synergistic drug combinations. Promising combinations would then proceed to additional validation, including in vivo testing.
Using the NCATS developed oncology compound library called the Mechanism of Interrogation Plate (MIPE), four Ewing sarcoma cell lines were evaluated (TC32, TC71, RDES, EW8). Compounds, in a 12-point titration series, were incubated with cells for 48 hours and the read out was cell viability (CellTiter-Glo from Promega). These initial experiments were used to select appropriate concentrations of each single agent for subsequent two-drug matrix combinations such that the concentrations in the matrices would span both activity and non-activity.
Cells, in the log phase of growth, were seeded in 5 uL of RPMI plus 5% FBS, […] L-glutamine, 100 U/ml penicillin and 100 ug/ml streptomycin into 1536-well solid-bottom white tissue culture treated Greiner Bio One Plates (789173-F) using a MultiDrop Combi (Thermofisher Scientific) dispenser and a small sterile cassette. One column was media alone to be used as a :"no cells" control. The plates were then covered with sterilized stainless steel gasketed lids from Kalypsys. After allowing cells to attach for 4 hours, 23 nL of test compound or control (negative control DMSO and positive control 9.2 uM Bortezomib-final) were added from a 1536-well polypropylene compound source plate to each well using a 1536 head pin tool from Kalypsys. Cells were then incubated for 48 hours at 37C, 95% relative humidity and 5% CO2. After 48 hours, plates were removed from the incubator and 3 uL of CellTiter-Glo (Promega) was added using an Aurora Flying Reagent Dispenser Bioraptor. Plates were incubated at room temperature for 10 minutes prior to reading the luminescence on the Viewlux (PerkinElmer). The relative luciferase units are used to calculate the percent activity using the activity of DMSO in the cells and no cells columns for normalization of no inhibition and full inhibition respectively.
For `CN(C)[C@@H]1C(=O)C(C(N)=O)=C(O)[C@@]2(O)C(=O)C3=C(O)c4c(O)cccc4[C@@](C)(O)[C@H]3C[C@@H]12`, the Potency was 6.62 µM (active).
For `Cc1sc2c(c1C)C(c1ccc(Cl)cc1)=N[C@@H](CC(=O)OC(C)(C)C)c1nnc(C)n1-2`, the Potency was 1.32 µM (active).
With `CNC(=O)N1N=C(c2ccc(N)cc2)c2cc3c(cc2CC1C)OCO3` (stereo unspecified) the Potency was 11.8 µM (active).
In the case of `O=c1[nH]c2ccccc2n1CCCN1CCC(n2c(=O)[nH]c3cc(Cl)ccc32)CC1`, the “viability (percent of control)” value was 112%.
For `CN(C)CCN(C)CCc1ccc(Cl)c(Cl)c1`, the “viability (percent of control)” value was 106%.
For `CNCC(O)c1ccc(O)cc1` (stereo unspecified), the “viability (percent of control)” value was 122%.
In the case of `O=P1(NCCCl)OCCCN1CCCl` (stereo unspecified), the “viability (percent of control)” value was 109%.
For `COC[C@@H](NC(C)=O)C(=O)NCc1ccccc1`, the “viability (percent of control)” value was 131%.
With `N[C@@H](Cc1ccc(N(CCCl)CCCl)cc1)C(=O)O` the “viability (percent of control)” value was 93.8%.
For `CCCC(C)(COC(N)=O)COC(=O)NC(C)C` (stereo unspecified), the “viability (percent of control)” value was 113%.
With `C[C@@H]1[C@@H](C(=O)C[C@H]2O[C@@H]3O[C@]4(C)CC[C@@H]5[C@H](C)CC[C@@H]([C@H]2C)[C@@]35OO4)O[C@@H]2O[C@]3(C)CC[C@H]4[C@H](C)CC[C@@H]1[C@@]24OO3` the Potency was 20.9 µM (active).
For `COc1ccc2c(c1OC)CN1CCc3cc4c(cc3C1C2)OCO4` (stereo unspecified), the “viability (percent of control)” value was 85.9%.
With `C#CCN(C)[C@H](C)Cc1ccccc1` the “viability (percent of control)” value was 108%.
In the case of `COc1ccc(C(=O)c2c(C)n(CCN3CCOCC3)c3ccccc23)cc1`, the “viability (percent of control)” value was 100%.
In the case of `O=C(O)C(=O)c1cn(Cc2ccccc2)c2ccc(-c3ccc(OC(F)(F)F)cc3)cc12`, the “viability (percent of control)” value was 108%.
With `C=C(C)[C@H]1Cc2c(ccc3c2O[C@@H]2COc4cc(OC)c(OC)cc4[C@@H]2C3=O)O1` the Potency was 0.743 µM (active).
In the case of `Cn1c(CCCC(=O)O)nc2cc(N(CCCl)CCCl)ccc21`, the “viability (percent of control)” value was 107%.
In the case of `CC(O)(CS(=O)(=O)c1ccc(F)cc1)C(=O)Nc1ccc(C#N)c(C(F)(F)F)c1` (stereo unspecified), the Potency was 2.64 µM (active).
With `Cn1cc(C2=C(c3cn(C4CCN(Cc5ccccn5)CC4)c4ccccc34)C(=O)NC2=O)c2ccccc21` the Potency was 8.33 µM (active).
For `O=C1CC[C@@]2(O)[C@H]3Cc4ccc(O)c5c4[C@@]2(CCN3CC2CC2)[C@H]1O5`, the “viability (percent of control)” value was 122%.
With `C[C@@H]1[C@@H](CC(C[C@H]2O[C@@H]3O[C@]4(C)CC[C@@H]5[C@H](C)CC[C@@H]([C@H]2C)[C@@]35OO4)C[S+](=O)([O-])c2ccc(COC(=O)N(C)C)cc2)O[C@@H]2O[C@]3(C)CC[C@H]4[C@H](C)CC[C@@H]1[C@@]24OO3` (stereo partly specified) the Potency was 0.469 µM (active).
For `CN(C)CCc1ccc(O)cc1`, the “viability (percent of control)” value was 104%.
In the case of `C[C@@H]1O[C@@H](O[C@H]2C[C@@H](O)[C@]3(CO)[C@H]4[C@H](O)C[C@]5(C)[C@@H](C6=CC(=O)OC6)CC[C@]5(O)[C@@H]4CC[C@]3(O)C2)[C@H](O)[C@H](O)[C@H]1O`, the Potency was 0.059 µM (active).
In the case of `Fc1ccc(C(OCCN2CCN(CCCc3ccccc3)CC2)c2ccc(F)cc2)cc1`, the Potency was 26.4 µM (active).
In the case of `CN1CCN(C(=O)O[C@H]2c3nccnc3C(=O)N2c2ccc(Cl)cn2)CC1`, the “viability (percent of control)” value was 109%.
With `CNC(=O)c1ccc(N2C(=S)N(c3ccc(C#N)c(C(F)(F)F)c3)C(=O)C23CCC3)cc1F` the Potency was 23.5 µM (active).
